Assay [1] is described as follows: Quantitative High-Throughput drug screen in 47 multiple myeloma cell lines against the NCATS MIPE library collection: FR4_PLB cell viability assay (AID 1918924; also: nearly all actives have a fitted effect of over 35% in size). The method in brief: (§1)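 CellTiter-Glo luminescence (ATP) after 48 h compound exposure, 37C/5% CO2; 500 cells/well; MIPE 4.0 approved/investigational drugs pinned in; DMSO = 100%, media only = 0% viability.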

The nature of assay [2]: Quantitative High-Throughput drug screen in 47 multiple myeloma cell lines against the NCATS MIPE library collection: EJM_DSMZ cell viability assay (AID 1918926; also: nearly all actives have a fitted effect of over 30% in size). An outline of the steps:
(§2)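 We plated 500 myeloma cells per well, pinned in MIPE 4.0 compounds, and incubated for 48 hours at 37C. ATP was then quantified with CellTiter-Glo, with DMSO and media-only wells defining 100% and 0%.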

Assay [3] in a line: Quantitative High-Throughput drug screen in 47 multiple myeloma cell lines against the NCATS MIPE library collection: AMO1_DSMZ cell viability assay (AID 1918927; also: nearly all actives have a fitted effect of over 30% in size). The method in brief:
as §2

A short description of assay [4]: Quantitative High-Throughput drug screen in 47 multiple myeloma cell lines against the NCATS MIPE library collection: ARP1_JJKsccF8 cell viability assay (AID 1918928; also: nearly all actives have a fitted effect of over 40% in size). An outline of the steps:
(§3)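 ATP readout (CellTiter-Glo), 48 h drug incubation, 37 °C/5% CO2, 500 cells per well; normalisation to DMSO (100%) and media-only (0%) controls.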

Assay [5] can be described thus: Quantitative High-Throughput drug screen in 47 multiple myeloma cell lines against the NCATS MIPE library collection: ARD_JJKsccE7 cell viability assay (AID 1918929). An outline of the steps: as §2
Assay [6] can be described thus: Quantitative High-Throughput drug screen in 47 multiple myeloma cell lines against the NCATS MIPE library collection: Karpas620_DSMZ cell viability assay (AID 1918959). Also: nearly all actives have a fitted effect of over 30% in size. An outline of the steps:
as §1

The nature of assay [7]: Quantitative High-Throughput drug screen in 47 multiple myeloma cell lines against the NCATS MIPE library collection: KMM1_JCRB cell viability assay (AID 1918960). Also: nearly all actives have a fitted effect of over 30% in size. The method in brief:
as §3

The nature of assay [8]: Quantitative High-Throughput drug screen in 47 multiple myeloma cell lines against the NCATS MIPE library collection: JIM3_ECACC cell viability assay (AID 1918963; also: nearly all actives have a fitted effect of over 35% in size). The method in brief:
as §1

Assay [9] in a line: Quantitative High-Throughput drug screen in 47 multiple myeloma cell lines against the NCATS MIPE library collection: Delta47_JCRB cell viability assay (AID 1918925; also: nearly all actives have a fitted effect of over 45% in size). The method in brief:
as §2

Assay [10] in a line: Quantitative High-Throughput drug screen in 47 multiple myeloma cell lines against the NCATS MIPE library collection: Karpas417_ECACC cell viability assay (AID 1918961). To be noted: Karpas417 myeloma viability, CellTiter-Glo ATP luminescence, 48 h; viability (% of DMSO): at 45.8 µM (top of the series). An outline of the steps: (§4)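 Myeloma cells (500 per well) were exposed to MIPE 4.0 compounds by pin transfer and incubated 48 hours at 37C, 5% CO2. Viability was read as ATP by CellTiter-Glo luminescence, normalised to DMSO (100%) and media-only (0%) wells.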

A short description of assay [11]: Quantitative High-Throughput drug screen in 47 multiple myeloma cell lines against the NCATS MIPE library collection: INA6_PLB cell viability assay (AID 1918965; also: nearly all actives have a fitted effect of over 55% in size). An outline of the steps:
as §4

The nature of assay [12]: Quantitative High-Throughput drug screen in 47 multiple myeloma cell lines against the NCATS MIPE library collection: H1112_PLB cell viability assay (AID 1918967; also: nearly all actives have a fitted effect of over 30% in size). An outline of the steps:
as §2

The nature of assay [13]: Quantitative High-Throughput drug screen in 47 multiple myeloma cell lines against the NCATS MIPE library collection: JIM1_ECACC cell viability assay (AID 1918964). The method in brief:
as §2

A short description of assay [14]: Quantitative High-Throughput drug screen in 47 multiple myeloma cell lines against the NCATS MIPE library collection: KHM11_PLB cell viability assay (AID 1918962). Also: nearly all actives have a fitted effect of over 35% in size. The method in brief: as §1
Assay [15] can be described thus: Quantitative High-Throughput drug screen in 47 multiple myeloma cell lines against the NCATS MIPE library collection: JJN3_DSMZ cell viability assay (AID 1918966; also: nearly all actives have a fitted effect of over 50% in size). The method in brief: as §2

This note sets out measurements from PubChem BioAssay (NCATS).

Structures are written as SMILES. Results filed as inconclusive are left out. Activity calls are given as the source filed them. Calls follow the shape of the dose curve; as a rule, active = well fitted curve in the direction sought with a large enough effect; inconclusive = small, poorly fitted or top-dose-only effect, or another doubt; inactive = no such curve, though single readings can be large; an effect the other way counts as inactive or inconclusive.
Potency is read from the fitted curve at half-maximal effect.

Regarding `O=c1cc(-c2ccc(O)c(O)c2)oc2cc(O)cc(O)c12`, the Potency entry in assay [1], in assay [2], in assay [3], in assay [4], in [5] and in assay [6] was “inactive” each time. The Potency result in assay [7] and in assay [8] was “inactive” in each case.
Take `C[C@H]1[C@H](O)O[C@@H]2O[C@@]3(C)CC[C@@H]4[C@H](C)CC[C@@H]1[C@@]24OO3`: the Potency in [1] is 6.62 µM (active); in assay [9], 5.9 µM (active); in assay [4], 1.66 µM (active); in [5] it was 4.18 µM (active); in assay [6], 5.26 µM (active); in assay [10], 2.09 µM (active). Moreover, the Potency is 1.66 µM (active) in [11] and 16.6 µM (active) in assay [12].
As for `CNC(=O)[C@H](CC1=CN=C2C=CCC=C12)NC(=O)[C@@H](CC(=O)NO)CC(C)C`, the Potency result in assay [1] and in assay [4] was “inactive” each time. For the same molecule, the Potency in assay [9] is 26.4 µM (active); in [3] it was 0.0743 µM (active); in assay [5] it was 0.118 µM (active); in assay [6], 0.0743 µM (active); in assay [7] it was 0.148 µM (active); in assay [8] it was 26.4 µM (active). The Potency in assay [13] was 83.3 nM (active); in [12], 14.8 µM (active).
Consider `CC=C(C(=CC)c1ccc(O)cc1)c1ccc(O)cc1`, for which the Potency in assay [1] was 20.9 µM (active); in assay [3], 16.6 µM (active); in [5] it was 23.5 µM (active); in assay [6] it was 16.6 µM (active); in assay [7], 20.9 µM (active); in assay [11], 16.6 µM (active). Moreover, the Potency entry in assay [2] and in assay [14] was “inactive” throughout.
On to `CN(C)S(=O)(=O)c1ccc2c(c1)C(=Cc1cc3c([nH]1)CCCC3)C(=O)N2`, for which the Potency in [1] was 2.35 µM (active); in assay [9] it was 2.96 µM (active); in assay [2], 4.69 µM (active); in [5] it was 8.33 µM (active); in assay [6], 1.87 µM (active); in assay [10], 1.32 µM (active). Besides, the Potency in [8] was 11.8 µM (active); in [11], 3.72 µM (active); in assay [15] it was 4.69 µM (active). Besides, the Potency entry in assay [7] was “inactive”.
As for `NC(=O)c1ncn([C@@H]2O[C@H](CO)[C@@H](O)[C@@H]2O)n1`, the Potency result in assay [1], in assay [9], in assay [2], in assay [5], in assay [6] and in assay [14] was “inactive” in each case. The Potency result in assay [8], in assay [13], in assay [11] and in [12] was “inactive” throughout.
Take `CC(C)c1onc(-c2c(Cl)cccc2Cl)c1COc1ccc(C=Cc2cccc(C(=O)O)c2)c(Cl)c1`: the Potency entry in [1], in assay [2], in assay [3], in [4], in assay [6] and in assay [7] was “inactive” each time. The Potency entry in assay [13], in assay [11] and in assay [12] was “inactive” throughout.
`CC(C)N(CCCNC(=O)Nc1ccc(C(C)(C)C)cc1)C[C@H]1O[C@@H](n2cc(Br)c3c(N)ncnc32)[C@H](O)[C@H]1O`: the Potency in [1] was 23.5 µM (active); in assay [9], 16.6 µM (active); in assay [4], 20.9 µM (active); in assay [8], 29.6 µM (active); in assay [11], 18.7 µM (active). Further, the Potency entry in [3], in [5] and in [7] was “inactive” in each case.
Turning to `COc1ccc(-c2oc3c(CC=C(C)C)c(O)cc(O)c3c(=O)c2O)cc1`, the Potency in assay [1] was 20.9 µM (active); in assay [2], 18.7 µM (active); in [11], 16.6 µM (active); in [15] it was 18.7 µM (active); in [12], 16.6 µM (active). Besides, the Potency entry in assay [5], in [6] and in [7] was “inactive” in each case.
For `CCC=CC[C@H]1C(=O)CC[C@@H]1CC(=O)OC`, the Potency result in [1], in assay [2], in assay [3], in assay [4], in [5] and in assay [7] was “inactive” in each case. Besides, the Potency result in [13], in assay [11] and in [12] was “inactive” in each case.
Consider `OCCn1cc(-c2ccc3c(c2)CCC3=NO)c(-c2ccncc2)n1`, for which the Potency entry in assay [1], in [2], in [8] and in [15] was “inactive” in each case. Further, the Potency in assay [5] is 13.2 µM (active); in [10] it was 8.33 µM (active); in assay [14] it was 4.69 µM (active).
In the case of `O=C(O)CCC=CCC[C@@H]1[C@H](N2CCCCC2)[C@@H](O)C[C@@H]1OCc1ccc(-c2ccccc2)cc1`, the Potency entry in assay [1], in [9], in assay [2], in [4], in [7] and in assay [14] was “inactive” each time. The Potency entry in assay [8], in assay [15] and in assay [12] was “inactive” throughout.
Consider `O=C1NC(=O)C(=Cc2ccc(-c3ccc(F)cc3O)o2)S1`, for which the Potency result in assay [1], in [6] and in [8] was “inactive” throughout. Besides, the values for the Potency in [9], in assay [11] and in assay [12] were 0.418 µM (active), 7.43 µM (active) and 20.9 µM (active), respectively.
In the case of `CN(C)CCN(Cc1ccc(Cl)cc1)c1ccccn1`, the Potency entry in assay [1], in assay [4], in assay [5], in assay [6], in [7] and in assay [8] was “inactive” each time. In [15], the Potency entry is “inactive”. The Potency is 9.35 µM (active) in assay [9] and 20.9 µM (active) in [11].
`O=C1Nc2ccc(I)cc2C1=Cc1cc(Br)c(O)c(Br)c1`: the Potency entry in assay [1] and in assay [2] was “inactive” each time. Besides, the Potency in assay [3] was 16.6 µM (active); in assay [6], 14.8 µM (active); in assay [11] it was 2.96 µM (active).
`COc1ccc(C=CC(=O)Nc2ccccc2C(=O)O)cc1OC`: the Potency entry in assay [1], in assay [2], in [5], in [6], in assay [7] and in assay [14] was “inactive” throughout. Besides, the Potency entry in assay [8], in [13] and in assay [12] was “inactive” throughout. For the same molecule, in assay [11], the Potency was 0.0019 µM (active).
